Unmarked numbers belong to inactive results. Results filed as inconclusive are left out. Where a call stands in place of a potency, no number is given. Active and inactive are the calls of the source. Unless noted, calls follow the shape of the dose curve; as a rule, active = well fitted curve in the direction sought with a large enough effect; inconclusive = small, poorly fitted or top-dose-only effect, or another doubt; inactive = no such curve, though single readings can be large; an effect the other way counts as inactive or inconclusive.
Key:
[1] = qHTS for differential inhibitors of proliferation of Plasmodium falciparum line D10 (AID 1877); conditions: series mostly up to 28.7 µM;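 also: parasites grown with compound for 72 h before DNA staining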
[2] = qHTS for differential inhibitors of proliferation of Plasmodium falciparum line Dd2 (AID 1882); conditions: Potency: Plasmodium falciparum Dd2 proliferation inhibition; series mostly up to 28.7 µM; also: nearly all actives have a fitted effect of over 65% in size
How it was run: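 RBC culture, 0.3% parasitemia / 2.5% Hct final; cpd added by pin tool in DMSO; 72 h, 37 C, 5% CO2; lysis buffer + SYBR Green I, o/n RT dark; FI 485/535; norm. to artemisinin 0.29 uM and DMSO.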

[3] = qHTS for differential inhibitors of proliferation of Plasmodium falciparum line HB3 (AID 1886); conditions: Potency: Plasmodium falciparum HB3 proliferation inhibition; series mostly up to 28.7 µM;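 also: parasites grown with compound for 72 h before SYBR Green readout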
[4] = target: ATP-dependent DNA helicase Q1 (Homo sapiens) (UniProt P46063); assay: qHTS Validation Assay for Inhibitors of RecQ-Like Dna Helicase 1 (RECQ1) (AID 2353); conditions: recombinant RECQ1 helicase DNA unwinding assay; series mostly up to 25.6 µM
Chain of ATP-dependent DNA helicase Q1 (Homo sapiens) (P46063 whole entry, looked up): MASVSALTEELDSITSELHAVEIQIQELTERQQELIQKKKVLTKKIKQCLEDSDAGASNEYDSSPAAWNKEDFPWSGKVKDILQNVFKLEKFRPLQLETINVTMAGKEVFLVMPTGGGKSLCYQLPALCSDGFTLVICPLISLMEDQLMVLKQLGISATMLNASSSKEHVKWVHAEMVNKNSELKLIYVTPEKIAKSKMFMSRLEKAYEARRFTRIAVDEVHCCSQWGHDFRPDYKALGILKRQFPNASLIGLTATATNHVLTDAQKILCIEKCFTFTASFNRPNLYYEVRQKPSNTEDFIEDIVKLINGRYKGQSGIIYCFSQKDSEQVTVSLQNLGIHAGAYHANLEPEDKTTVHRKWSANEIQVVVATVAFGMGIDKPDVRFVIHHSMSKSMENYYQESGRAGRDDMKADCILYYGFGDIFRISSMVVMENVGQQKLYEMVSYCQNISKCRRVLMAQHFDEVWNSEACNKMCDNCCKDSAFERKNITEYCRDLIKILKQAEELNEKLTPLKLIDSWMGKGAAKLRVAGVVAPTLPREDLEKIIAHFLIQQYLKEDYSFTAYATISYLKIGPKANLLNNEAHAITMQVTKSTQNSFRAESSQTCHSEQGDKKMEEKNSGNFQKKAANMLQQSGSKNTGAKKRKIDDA
How it was run: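 RECQ1T1 50 nM; forked duplex (20 bp + 30-nt ss tails) 200 nM, ATP 2 mM final; pH 8.0, 2 mM MgCl2, 2.5 ug/ml poly(dI-dC); 15 min compound preincubation; discontinuous kinetic read over 2 h at RT.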

[5] = target: M-phase phosphoprotein 8 (Homo sapiens) (UniProt Q99549); assay: qHTS Validation Assay for Inhibitors for MPP8 Chromodomain Interactions with Methylated Histone Tails (AID 488949); conditions: AlphaScreen MPP8 binding to H3K9me3 peptide; series mostly up to 114 µM; also: nearly all actives have a fitted effect of over 55% in size; also: potency is read from the fitted curve at half-maximal effect
Chain of M-phase phosphoprotein 8 (Homo sapiens) (Q99549 whole entry, looked up): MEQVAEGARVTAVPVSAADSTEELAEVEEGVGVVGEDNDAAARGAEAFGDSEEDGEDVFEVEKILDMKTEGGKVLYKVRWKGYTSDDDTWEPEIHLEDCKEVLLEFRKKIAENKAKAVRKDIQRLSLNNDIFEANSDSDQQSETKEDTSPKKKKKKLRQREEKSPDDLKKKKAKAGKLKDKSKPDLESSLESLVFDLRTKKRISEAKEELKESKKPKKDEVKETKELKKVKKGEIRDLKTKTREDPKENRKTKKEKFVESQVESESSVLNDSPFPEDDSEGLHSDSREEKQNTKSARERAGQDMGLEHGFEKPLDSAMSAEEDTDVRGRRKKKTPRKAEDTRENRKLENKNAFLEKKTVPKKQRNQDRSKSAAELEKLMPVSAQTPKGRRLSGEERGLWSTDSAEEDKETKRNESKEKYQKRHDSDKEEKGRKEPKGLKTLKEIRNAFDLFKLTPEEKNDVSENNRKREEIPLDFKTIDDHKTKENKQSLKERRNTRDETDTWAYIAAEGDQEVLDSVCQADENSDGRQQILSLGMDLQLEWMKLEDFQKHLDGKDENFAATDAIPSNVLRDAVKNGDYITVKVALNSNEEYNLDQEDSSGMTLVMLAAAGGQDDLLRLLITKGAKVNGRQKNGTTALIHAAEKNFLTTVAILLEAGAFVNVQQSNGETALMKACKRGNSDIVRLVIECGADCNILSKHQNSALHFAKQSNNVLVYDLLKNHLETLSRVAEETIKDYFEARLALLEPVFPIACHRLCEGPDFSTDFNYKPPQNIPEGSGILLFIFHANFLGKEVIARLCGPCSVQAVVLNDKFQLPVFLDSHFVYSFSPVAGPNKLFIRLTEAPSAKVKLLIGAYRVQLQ
How it was run: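 Chemiluminescent proximity assay: histidine-tag capture via nickel acceptor beads, biotin peptide via streptavidin donor beads. Protein and peptide each at 50 nM, pH 7.4, with 30 min incubations at room temperature for complex formation, compound exposure and bead binding.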

[6] = target: Transient receptor potential cation channel subfamily V member 1 (Homo sapiens) (UniProt Q8NER1); assay: HTS Assay for Compounds that Act as Enhancers of the Vanilloid Receptor 1 (AID 488979); conditions: TRPV1-expressing cells, enhancer of channel activity, stimulated with capsaicin at EC20; series mostly up to 41.7 µM
Chain of Transient receptor potential cation channel subfamily V member 1 (Homo sapiens) (Q8NER1 whole entry, looked up): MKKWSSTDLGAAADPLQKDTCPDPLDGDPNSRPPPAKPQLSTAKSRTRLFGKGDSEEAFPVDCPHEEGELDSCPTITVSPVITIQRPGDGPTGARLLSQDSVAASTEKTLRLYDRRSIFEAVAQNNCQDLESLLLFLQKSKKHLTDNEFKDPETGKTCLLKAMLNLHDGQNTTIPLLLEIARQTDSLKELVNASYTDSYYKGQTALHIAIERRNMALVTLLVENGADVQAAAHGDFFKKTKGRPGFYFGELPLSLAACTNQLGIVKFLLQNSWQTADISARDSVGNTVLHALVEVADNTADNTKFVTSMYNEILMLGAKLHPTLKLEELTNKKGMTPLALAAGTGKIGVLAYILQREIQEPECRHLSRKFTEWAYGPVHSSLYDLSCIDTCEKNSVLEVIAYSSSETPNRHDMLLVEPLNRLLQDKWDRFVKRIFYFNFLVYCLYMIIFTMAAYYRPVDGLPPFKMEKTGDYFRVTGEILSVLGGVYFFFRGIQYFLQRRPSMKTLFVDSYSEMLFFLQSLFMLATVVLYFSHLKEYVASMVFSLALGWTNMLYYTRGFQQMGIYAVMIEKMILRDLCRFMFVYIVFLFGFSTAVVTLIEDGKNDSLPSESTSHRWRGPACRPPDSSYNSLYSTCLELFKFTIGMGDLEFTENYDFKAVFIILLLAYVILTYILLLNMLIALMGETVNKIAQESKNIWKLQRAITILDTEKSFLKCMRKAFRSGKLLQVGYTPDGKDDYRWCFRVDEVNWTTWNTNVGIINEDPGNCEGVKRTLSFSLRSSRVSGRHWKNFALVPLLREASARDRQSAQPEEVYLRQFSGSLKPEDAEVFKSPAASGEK
How it was run: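 TRPV1-expressing cells loaded with Fluo-8 calcium dye; compounds added and calcium influx read kinetically for 3 min (agonist phase), then capsaicin at EC20 added and read 2 min more for enhancement. Fluorescence ex 480/em 520 nm.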

[7] = target: Thyrotropin receptor (Homo sapiens) (UniProt P16473); assay: qHTS Assay for Antagonists of the Thyroid Stimulating Hormone Receptor (AID 488980); conditions: TSHR-expressing cells, cAMP antagonist read-out; series mostly up to 57.5 µM
Chain of Thyrotropin receptor (Homo sapiens) (P16473 whole entry, looked up): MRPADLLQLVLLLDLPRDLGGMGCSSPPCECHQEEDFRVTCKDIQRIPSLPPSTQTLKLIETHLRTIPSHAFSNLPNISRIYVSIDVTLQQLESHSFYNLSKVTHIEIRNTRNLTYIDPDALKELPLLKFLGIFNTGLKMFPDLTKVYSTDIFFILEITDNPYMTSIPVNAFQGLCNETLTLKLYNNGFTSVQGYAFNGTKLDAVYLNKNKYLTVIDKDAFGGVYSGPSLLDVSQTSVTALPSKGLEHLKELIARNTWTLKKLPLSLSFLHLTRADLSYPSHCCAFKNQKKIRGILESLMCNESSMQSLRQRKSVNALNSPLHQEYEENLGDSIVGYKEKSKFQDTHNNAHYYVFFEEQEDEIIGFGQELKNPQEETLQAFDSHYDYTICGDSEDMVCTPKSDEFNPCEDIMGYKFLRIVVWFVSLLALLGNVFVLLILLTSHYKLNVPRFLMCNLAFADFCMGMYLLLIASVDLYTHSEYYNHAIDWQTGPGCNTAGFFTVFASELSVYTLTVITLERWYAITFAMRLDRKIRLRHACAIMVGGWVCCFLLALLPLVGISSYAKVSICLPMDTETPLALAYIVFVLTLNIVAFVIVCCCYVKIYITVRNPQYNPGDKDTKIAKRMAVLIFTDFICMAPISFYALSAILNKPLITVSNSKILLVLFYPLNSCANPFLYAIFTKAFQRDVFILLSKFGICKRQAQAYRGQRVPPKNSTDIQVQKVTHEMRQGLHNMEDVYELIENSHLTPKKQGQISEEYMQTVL
How it was run: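 Inhibition of TSH-stimulated cAMP accumulation was quantified by homogeneous time-resolved FRET in TSHR-transfected HEK293 cells. Agonist: TSH, 4 nM final (EC80).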

[8] = target: Thyrotropin-releasing hormone receptor (Homo sapiens) (UniProt P34981); assay: qHTS for Small Molecule Agonists and Allosteric Enhancers of Human TRH Receptor: Validation Screen for Agonists (AID 493127;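 active = calcium activation more than 3 SD above the typical response in the agonist read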;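 also: intracellular calcium rise by fluo-8 fluorescence before TRH EC20 addition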); conditions: TRH receptor agonist cell assay; at 2 µM; active compounds read high
Chain of Thyrotropin-releasing hormone receptor (Homo sapiens) (P34981 whole entry, looked up): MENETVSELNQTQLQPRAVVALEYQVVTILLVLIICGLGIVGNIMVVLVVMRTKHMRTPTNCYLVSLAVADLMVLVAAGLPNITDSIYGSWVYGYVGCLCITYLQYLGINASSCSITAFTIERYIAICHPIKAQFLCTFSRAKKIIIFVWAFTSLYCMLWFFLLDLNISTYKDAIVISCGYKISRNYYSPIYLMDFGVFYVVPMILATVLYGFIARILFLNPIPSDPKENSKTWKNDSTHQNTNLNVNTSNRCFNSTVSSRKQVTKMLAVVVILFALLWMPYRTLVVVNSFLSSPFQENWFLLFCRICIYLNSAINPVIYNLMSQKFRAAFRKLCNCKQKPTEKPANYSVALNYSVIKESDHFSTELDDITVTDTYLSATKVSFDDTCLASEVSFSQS
How it was run: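 Kinetic fluorescence assay of agonist-induced calcium release: overnight-plated TRHR cells, room-temperature fluo-8 loading, baseline then compound addition with per-second reads.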

[9] = target: Galactokinase (Homo sapiens) (UniProt P51570); assay: qHTS Validation Assay for Inhibitors of Human Galactokinase (GALK) (AID 493189); conditions: purified human GALK enzyme activity, qHTS 7-point titration; series mostly up to 57.5 µM
Chain of Galactokinase (Homo sapiens) (P51570 whole entry, looked up): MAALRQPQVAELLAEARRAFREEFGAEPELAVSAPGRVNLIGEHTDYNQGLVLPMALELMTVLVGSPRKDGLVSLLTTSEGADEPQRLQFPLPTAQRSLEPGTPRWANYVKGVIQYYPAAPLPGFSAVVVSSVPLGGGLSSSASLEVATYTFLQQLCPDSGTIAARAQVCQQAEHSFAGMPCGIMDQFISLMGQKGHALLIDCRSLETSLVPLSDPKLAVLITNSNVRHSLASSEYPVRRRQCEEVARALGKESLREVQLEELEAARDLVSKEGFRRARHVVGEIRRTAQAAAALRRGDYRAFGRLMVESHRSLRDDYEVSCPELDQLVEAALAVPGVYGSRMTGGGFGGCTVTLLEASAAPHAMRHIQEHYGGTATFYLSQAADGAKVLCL
How it was run: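 Enzyme activity is inferred from ATP consumption: human GALK phosphorylates galactose (100 uM) using 35 uM ATP for 1 h at room temperature, and luciferase-based Kinase-Glo Plus reports unconsumed ATP.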

[10] = Validation screen for small molecules that induce DNA re-replication in SW480 colon adenocarcinoma cells (AID 504364); conditions: DNA re-replication phenotype (high-content imaging); series mostly up to 46.1 µM
How it was run: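 Hoechst-stained SW480 nuclei, imaged at 405 nm excitation after 48 hr compound exposure, were counted for elevated DNA content as the re-replication signal.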

[11] = target: ATP-dependent 6-phosphofructokinase (Trypanosoma brucei brucei) (UniProt O15648); assay: qHTS Assay to Find Inhibitors of T. brucei phosphofructokinase: hit validation (AID 492961);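 also: luminescence reports ADP formed as PFK phosphorylates fructose-6-phosphate with ATP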; conditions: T. brucei PFK, ADP-Glo luminescence; series mostly up to 51.4 µM
Chain of ATP-dependent 6-phosphofructokinase (Trypanosoma brucei brucei) (O15648 whole entry, looked up): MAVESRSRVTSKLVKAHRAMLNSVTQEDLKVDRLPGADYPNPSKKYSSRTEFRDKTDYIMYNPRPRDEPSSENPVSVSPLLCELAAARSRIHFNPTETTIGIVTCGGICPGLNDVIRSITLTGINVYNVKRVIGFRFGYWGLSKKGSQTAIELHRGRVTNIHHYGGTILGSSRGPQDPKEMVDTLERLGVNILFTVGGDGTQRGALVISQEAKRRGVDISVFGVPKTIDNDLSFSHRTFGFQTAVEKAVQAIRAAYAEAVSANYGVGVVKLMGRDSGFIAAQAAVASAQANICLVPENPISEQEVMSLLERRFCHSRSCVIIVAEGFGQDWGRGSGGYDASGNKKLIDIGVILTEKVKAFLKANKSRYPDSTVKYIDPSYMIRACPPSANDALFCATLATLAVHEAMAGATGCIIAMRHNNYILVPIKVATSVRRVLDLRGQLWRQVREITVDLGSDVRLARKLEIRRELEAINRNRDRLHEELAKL
How it was run: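 Reaction: 0.1 M triethanolamine pH 8.0, 5 mM MgCl2, F6P 0.5 mM, ATP 0.1 mM, PFK 1.25 nM, 45 min RT. Read-out: ADP-Glo luminescence. Analysis: concentration-response fits, classed by r2 and efficacy.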

3D7 = assay: qHTS profiling for inhibitors of Plasmodium falciparum proliferation (AID 504749); also: nearly all actives have a fitted effect of over 60% in size; also: potency is read from the fitted curve at half-maximal effect; conditions: P. falciparum in erythrocytes, SYBR Green DNA, 72 h; series mostly up to 28.7 µM
How it was run: (§1)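 Fluorescence of SYBR Green-bound parasite DNA, read at 485/535 nm, served as the growth measure. Infected erythrocytes were cultured with compound 72 h; artemisinin (0.29 uM) and DMSO wells defined the normalization range.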

7G8 = assay: as above; conditions: P. falciparum in erythrocytes, SYBR Green DNA, 72 h; series mostly up to 28.7 µM
How it was run: as §1

CP192 = assay: as above; conditions: P. falciparum in erythrocytes, SYBR Green DNA, 72 h; series mostly up to 28.7 µM
How it was run: as §1

CP201 = assay: as above; conditions: P. falciparum in erythrocytes, SYBR Green DNA, 72 h; series mostly up to 28.7 µM
How it was run: as §1

DIV14 = assay: as above; conditions: P. falciparum in erythrocytes, SYBR Green DNA, 72 h; series mostly up to 28.7 µM
How it was run: as §1

DIV17 = assay: as above; conditions: P. falciparum in erythrocytes, SYBR Green DNA, 72 h; series mostly up to 28.7 µM
How it was run: as §1

GB4 = assay: as above; conditions: P. falciparum in erythrocytes, SYBR Green DNA, 72 h; series mostly up to 28.7 µM
How it was run: as §1

P94_40 = assay: as above; conditions: P. falciparum in erythrocytes, SYBR Green DNA, 72 h; series mostly up to 28.7 µM
How it was run: as §1

PC49 = assay: as above; conditions: P. falciparum in erythrocytes, SYBR Green DNA, 72 h; series mostly up to 28.7 µM
How it was run: as §1

Row | Compound | Potency [1] | Potency [2] | Potency [3] | Potency [4] | Potency [5] | outcome [6] | outcome [7] | activation [8] | outcome [9] | outcome [10] | outcome [11] | Potency (3D7) | Potency (7G8) | Potency (CP192) | Potency (CP201) | Potency (DIV14) | Potency (DIV17) | Potency (GB4) | Potency (P94_40) | Potency (PC49)
1 | COc1ccccc1NC(=O)Nc1nc(-c2cccnc2)nc2ccccc12 | inactive | inactive | inactive | inactive | inactive | inactive | inactive | 0.25% | inactive | inactive | – | – | – | – | – | – | – | – | – | –
2 | COC(=O)[C@@H]1[C@@H]2C[C@H]3c4[nH]c5ccccc5c4CCN3C[C@@H]2CC[C@@H]1O | – | – | – | – | – | – | – | – | – | – | inactive | inactive | inactive | inactive | inactive | inactive | inactive | inactive | inactive | inactive
3 | C[C@@H](C(=O)O)c1ccc(-c2ccccc2)c(F)c1 | – | – | – | – | – | – | – | – | – | – | inactive | inactive | inactive | inactive | inactive | inactive | inactive | inactive | inactive | inactive
4 | CCOC(=O)C(CCc1ccccc1)NC1CCc2ccccc2N(CC(=O)O)C1=O (stereo not given) | – | – | – | – | – | – | – | – | – | – | inactive | inactive | 7.94 µM (active) | inactive | inactive | 7.57 µM (active) | 10.7 µM (active) | 15.1 µM (active) | inactive | inactive
5 | C[N+](C)(C)CCC(=O)c1cccc2ccccc12 | inactive | inactive | inactive | inactive | 10 µM (active) | inactive | inactive | 3.69% | inactive | inactive | – | – | – | – | – | – | – | – | – | –
6 | NCCNS(=O)(=O)c1cccc2cnccc12 | inactive | inactive | inactive | inactive | inactive | inactive | inactive | -0.5% | inactive | inactive | – | – | – | – | – | – | – | – | – | –

Reference: PubChem BioAssay (NCATS)
